For experiment [1], the target named is Fibroblast growth factor receptor 4 (Homo sapiens) (UniProt P22455). The note with it: at 1 µM.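 Further: reported figure is the averaged percent inhibition of FGFR4, from the GSK PKIS kinase screening panel.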
The target in experiment [2] is Tyrosine-protein kinase Fgr (Homo sapiens) (UniProt P09769). The note with it: at 0.1 µM.
Experiment [3] has the same target. The following applies: at 1 µM.
The target in experiment [4] is Vascular endothelial growth factor receptor 1 (Homo sapiens) (UniProt P17948). The note with it: at 0.1 µM.
The target is the same in experiment [5]. The note with it: at 1 µM.
Experiment [6] addresses Receptor-type tyrosine-protein kinase FLT3 (Homo sapiens) (UniProt P36888). The note with it: at 0.1 µM.
For experiment [7] the target is unchanged. The note with it: at 1 µM.
In experiment [8] the test system is T1, Receptor-type tyrosine-protein kinase FLT3 (Homo sapiens), P36888 [D835Y].
T1 sequence (whole entry): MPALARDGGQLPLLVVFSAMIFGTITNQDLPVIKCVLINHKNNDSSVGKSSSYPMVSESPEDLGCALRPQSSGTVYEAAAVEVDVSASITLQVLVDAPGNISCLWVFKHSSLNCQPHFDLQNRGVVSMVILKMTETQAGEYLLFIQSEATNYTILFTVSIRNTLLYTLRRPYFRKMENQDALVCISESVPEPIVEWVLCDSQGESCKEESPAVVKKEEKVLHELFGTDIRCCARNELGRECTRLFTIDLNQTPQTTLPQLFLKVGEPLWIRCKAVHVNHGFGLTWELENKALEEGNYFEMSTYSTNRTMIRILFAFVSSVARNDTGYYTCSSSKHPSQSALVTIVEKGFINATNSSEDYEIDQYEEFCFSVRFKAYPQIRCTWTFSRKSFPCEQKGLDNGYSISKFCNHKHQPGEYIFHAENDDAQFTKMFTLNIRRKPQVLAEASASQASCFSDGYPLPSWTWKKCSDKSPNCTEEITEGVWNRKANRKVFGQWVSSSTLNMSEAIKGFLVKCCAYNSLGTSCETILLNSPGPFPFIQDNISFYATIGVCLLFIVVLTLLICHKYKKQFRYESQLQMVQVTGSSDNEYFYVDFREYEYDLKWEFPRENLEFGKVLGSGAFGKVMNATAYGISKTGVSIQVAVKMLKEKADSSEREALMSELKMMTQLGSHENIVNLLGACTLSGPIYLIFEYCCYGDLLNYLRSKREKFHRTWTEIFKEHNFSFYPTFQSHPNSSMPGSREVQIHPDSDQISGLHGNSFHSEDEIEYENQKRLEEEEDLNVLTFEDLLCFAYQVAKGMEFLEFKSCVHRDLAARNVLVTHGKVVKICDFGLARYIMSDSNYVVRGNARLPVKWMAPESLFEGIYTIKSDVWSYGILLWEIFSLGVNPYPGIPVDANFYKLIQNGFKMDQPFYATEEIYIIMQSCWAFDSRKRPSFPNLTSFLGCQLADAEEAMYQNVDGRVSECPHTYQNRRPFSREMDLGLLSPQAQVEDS
The following applies: at 0.1 µM.

The target of experiment [9] is Non-receptor tyrosine-protein kinase TYK2 (Homo sapiens) (UniProt P29597). The note with it: at 1 µM.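 Further: values are mean percent inhibition of TYK2 kinase.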
The target in experiment [10] is T2, Tyrosine-protein kinase receptor TYRO3 (Homo sapiens) (UniProt Q06418).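 Further: reported percentages are averaged inhibition values of TYRO3 kinase activity.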
T2 sequence (whole entry): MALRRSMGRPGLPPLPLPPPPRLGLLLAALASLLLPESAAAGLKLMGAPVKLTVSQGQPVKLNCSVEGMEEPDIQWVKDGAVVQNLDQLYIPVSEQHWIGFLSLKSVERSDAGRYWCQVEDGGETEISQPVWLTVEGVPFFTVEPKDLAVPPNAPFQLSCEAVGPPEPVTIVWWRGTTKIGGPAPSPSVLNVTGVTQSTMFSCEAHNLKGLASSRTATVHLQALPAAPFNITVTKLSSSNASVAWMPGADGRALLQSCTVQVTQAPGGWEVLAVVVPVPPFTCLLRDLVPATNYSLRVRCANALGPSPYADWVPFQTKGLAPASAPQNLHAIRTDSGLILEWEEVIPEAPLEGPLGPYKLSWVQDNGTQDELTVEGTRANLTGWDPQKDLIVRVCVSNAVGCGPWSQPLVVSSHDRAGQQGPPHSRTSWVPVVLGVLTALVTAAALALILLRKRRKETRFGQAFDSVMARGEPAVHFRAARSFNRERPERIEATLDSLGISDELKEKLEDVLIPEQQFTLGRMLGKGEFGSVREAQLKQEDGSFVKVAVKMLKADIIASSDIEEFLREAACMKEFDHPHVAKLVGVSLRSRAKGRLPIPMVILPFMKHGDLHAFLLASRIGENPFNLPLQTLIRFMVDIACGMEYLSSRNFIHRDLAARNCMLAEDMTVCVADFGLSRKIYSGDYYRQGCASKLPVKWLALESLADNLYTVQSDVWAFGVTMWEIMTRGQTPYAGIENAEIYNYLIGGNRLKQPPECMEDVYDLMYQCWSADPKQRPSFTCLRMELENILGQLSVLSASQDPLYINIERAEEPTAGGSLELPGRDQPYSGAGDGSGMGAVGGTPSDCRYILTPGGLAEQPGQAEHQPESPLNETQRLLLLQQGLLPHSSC
The note with it: at 0.1 µM.

Sequence of Fibroblast growth factor receptor 4 (Homo sapiens) (P22455 22-802 limits assumed): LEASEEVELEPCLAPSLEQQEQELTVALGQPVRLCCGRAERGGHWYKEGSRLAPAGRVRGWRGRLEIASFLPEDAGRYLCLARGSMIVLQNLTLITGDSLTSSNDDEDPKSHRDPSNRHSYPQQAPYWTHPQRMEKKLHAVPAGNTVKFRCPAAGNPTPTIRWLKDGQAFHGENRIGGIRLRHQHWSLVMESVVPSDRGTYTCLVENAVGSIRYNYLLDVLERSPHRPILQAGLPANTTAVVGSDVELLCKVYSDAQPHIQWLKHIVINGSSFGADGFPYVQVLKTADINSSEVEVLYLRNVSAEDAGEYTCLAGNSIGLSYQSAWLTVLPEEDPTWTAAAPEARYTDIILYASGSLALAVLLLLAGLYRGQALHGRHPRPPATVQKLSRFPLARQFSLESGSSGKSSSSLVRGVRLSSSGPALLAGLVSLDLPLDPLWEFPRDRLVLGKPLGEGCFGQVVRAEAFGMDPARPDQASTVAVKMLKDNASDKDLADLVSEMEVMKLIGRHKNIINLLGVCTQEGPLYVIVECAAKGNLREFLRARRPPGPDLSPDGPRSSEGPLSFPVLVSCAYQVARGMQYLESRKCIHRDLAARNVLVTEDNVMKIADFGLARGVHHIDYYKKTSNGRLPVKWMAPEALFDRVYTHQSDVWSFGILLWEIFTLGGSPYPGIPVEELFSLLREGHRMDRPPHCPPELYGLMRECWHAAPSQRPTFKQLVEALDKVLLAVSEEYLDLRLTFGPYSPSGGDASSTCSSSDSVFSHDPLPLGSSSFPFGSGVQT
Sequence of Non-receptor tyrosine-protein kinase TYK2 (Homo sapiens) (P29597 whole entry): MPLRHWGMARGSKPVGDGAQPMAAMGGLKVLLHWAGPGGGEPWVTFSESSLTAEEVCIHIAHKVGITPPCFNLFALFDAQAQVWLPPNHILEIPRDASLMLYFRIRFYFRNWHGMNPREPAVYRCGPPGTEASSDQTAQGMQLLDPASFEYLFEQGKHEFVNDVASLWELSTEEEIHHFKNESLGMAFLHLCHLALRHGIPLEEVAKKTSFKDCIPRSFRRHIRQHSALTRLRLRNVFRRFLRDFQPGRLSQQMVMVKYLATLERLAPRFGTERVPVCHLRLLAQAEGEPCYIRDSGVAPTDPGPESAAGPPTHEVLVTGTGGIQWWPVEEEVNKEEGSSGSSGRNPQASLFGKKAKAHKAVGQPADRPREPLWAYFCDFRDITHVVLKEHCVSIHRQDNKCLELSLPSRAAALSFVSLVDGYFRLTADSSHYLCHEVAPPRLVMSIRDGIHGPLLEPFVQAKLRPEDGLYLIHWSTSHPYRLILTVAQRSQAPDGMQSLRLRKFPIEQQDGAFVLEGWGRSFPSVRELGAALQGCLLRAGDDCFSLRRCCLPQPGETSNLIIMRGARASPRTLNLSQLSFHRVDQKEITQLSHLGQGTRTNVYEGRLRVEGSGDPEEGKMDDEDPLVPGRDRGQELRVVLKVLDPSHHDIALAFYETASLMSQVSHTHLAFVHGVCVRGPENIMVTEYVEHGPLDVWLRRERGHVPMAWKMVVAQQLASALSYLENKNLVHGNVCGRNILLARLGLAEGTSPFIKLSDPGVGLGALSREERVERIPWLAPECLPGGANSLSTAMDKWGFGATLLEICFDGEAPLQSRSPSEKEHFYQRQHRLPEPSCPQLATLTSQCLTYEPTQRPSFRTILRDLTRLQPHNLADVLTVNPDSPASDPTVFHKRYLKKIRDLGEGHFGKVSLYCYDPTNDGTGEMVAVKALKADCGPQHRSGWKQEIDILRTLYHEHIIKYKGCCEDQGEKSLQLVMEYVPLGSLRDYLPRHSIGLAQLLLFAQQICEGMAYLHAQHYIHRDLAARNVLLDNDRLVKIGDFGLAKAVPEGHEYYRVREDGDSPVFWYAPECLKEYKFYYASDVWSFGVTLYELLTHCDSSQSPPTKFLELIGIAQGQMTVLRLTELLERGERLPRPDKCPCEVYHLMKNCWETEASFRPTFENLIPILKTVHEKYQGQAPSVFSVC
Sequence of Vascular endothelial growth factor receptor 1 (Homo sapiens) (P17948 whole entry): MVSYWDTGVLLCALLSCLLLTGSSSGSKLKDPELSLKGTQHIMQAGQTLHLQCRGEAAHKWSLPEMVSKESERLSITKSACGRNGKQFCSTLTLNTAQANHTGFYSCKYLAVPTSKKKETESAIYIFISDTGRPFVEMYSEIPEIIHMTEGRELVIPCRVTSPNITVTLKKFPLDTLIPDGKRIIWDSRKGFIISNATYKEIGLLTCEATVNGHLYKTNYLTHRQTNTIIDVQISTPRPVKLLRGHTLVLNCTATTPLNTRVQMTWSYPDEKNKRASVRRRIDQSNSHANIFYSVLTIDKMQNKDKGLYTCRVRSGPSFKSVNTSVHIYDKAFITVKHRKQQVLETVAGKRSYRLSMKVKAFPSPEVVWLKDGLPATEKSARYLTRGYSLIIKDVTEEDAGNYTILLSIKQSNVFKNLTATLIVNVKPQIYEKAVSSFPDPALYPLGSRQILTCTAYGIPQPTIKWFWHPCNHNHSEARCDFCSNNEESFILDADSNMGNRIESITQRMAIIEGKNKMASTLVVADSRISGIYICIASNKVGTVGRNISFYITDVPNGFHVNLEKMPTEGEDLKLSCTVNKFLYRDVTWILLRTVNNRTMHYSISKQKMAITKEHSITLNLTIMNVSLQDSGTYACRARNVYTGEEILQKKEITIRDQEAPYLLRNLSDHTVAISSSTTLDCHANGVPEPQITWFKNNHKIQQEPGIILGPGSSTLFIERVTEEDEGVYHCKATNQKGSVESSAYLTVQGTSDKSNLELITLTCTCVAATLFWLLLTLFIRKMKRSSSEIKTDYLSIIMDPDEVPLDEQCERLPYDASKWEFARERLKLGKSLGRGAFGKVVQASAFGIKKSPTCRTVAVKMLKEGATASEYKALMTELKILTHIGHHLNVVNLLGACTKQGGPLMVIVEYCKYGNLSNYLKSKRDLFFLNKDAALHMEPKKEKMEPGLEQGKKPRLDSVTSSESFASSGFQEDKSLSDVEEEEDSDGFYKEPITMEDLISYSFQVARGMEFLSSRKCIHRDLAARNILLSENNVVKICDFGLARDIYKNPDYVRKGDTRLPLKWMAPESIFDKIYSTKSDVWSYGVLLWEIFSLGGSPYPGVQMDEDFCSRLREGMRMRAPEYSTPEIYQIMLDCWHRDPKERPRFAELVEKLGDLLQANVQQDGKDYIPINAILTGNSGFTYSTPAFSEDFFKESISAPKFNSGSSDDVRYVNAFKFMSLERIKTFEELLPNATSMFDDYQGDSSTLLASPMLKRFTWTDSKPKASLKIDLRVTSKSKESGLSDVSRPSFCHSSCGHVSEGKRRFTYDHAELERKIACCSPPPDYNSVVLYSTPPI
Sequence of Tyrosine-protein kinase Fgr (Homo sapiens) (P09769 2-529 limits assumed): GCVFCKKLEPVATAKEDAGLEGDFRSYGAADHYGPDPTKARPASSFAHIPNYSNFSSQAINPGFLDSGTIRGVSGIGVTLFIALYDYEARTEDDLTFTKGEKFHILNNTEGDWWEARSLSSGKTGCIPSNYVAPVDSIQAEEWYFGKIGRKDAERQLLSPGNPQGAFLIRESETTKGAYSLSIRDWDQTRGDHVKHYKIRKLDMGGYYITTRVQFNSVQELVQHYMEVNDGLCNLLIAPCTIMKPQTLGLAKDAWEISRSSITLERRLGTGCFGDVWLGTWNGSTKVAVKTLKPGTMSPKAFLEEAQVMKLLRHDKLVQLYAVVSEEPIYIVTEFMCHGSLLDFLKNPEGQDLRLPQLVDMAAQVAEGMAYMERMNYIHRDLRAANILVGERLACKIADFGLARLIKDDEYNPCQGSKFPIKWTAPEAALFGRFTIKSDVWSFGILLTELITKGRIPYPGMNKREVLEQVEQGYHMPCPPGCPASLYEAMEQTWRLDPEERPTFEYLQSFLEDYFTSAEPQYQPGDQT

What is called inhibition is the relative decrease from the control value, in per cent. In the case of `FC(F)(F)c1cccc(Nc2nccc(-c3cnn4nc(-c5ccccc5)ccc34)n2)c1`, the inhibition in [1] was determined as 1.26%; in experiment [2], 2.98%; in experiment [3], 8.69%; in experiment [4] it was 2.04%; in [5] it was 1.17%; in experiment [6], 1.84%. The inhibition in experiment [7] is 18.2%; in experiment [8], -4.32%; in experiment [9], -5.81%; in experiment [10], -0.57%.
In the case of `Cc1ccc(NC(=O)c2ccoc2)cc1-c1ccc(C(=O)NCC2CC2)cc1`, the inhibition amounted to 1.63% in [1]; 2.23% in experiment [2]; 3.07% in [3]; 1.47% in experiment [4]; 8.07% in [5]; 0.8% in [6]. For the same molecule, the inhibition was 0.9% in [7], -5.38% in experiment [8], -0.16% in experiment [9] and 0.97% in [10].
Turning to `C[C@@H](Oc1cc(-n2cnc3ccc(OC4CCN(C)CC4)cc32)sc1C(N)=O)c1ccccc1Cl`, the inhibition in experiment [1] was -1.19%; in experiment [2], 3.65%; in experiment [3], 4.89%; in [4], 1.54%; in [5] it was 3.12%; in [6], 3.07%. For the same molecule, the inhibition is 14.4% in [7], 1.72% in experiment [8], -7.54% in experiment [9] and 2.39% in experiment [10].
For the molecule `CCc1ccc(Oc2nccc(-c3c(-c4ccc(F)cc4)ncn3C3CCNCC3)n2)cc1`, the inhibition in experiment [1] amounted to 1.42%; in experiment [2], 2.39%; in experiment [3] it was 6.95%; in experiment [4], 2.69%; in experiment [5] it was 3.25%; in experiment [6], 5.16%. For the same molecule, the inhibition was 5.11% in experiment [7], -2.28% in [8], -1.9% in [9] and 1.15% in experiment [10].
On to `Fc1ccc(-c2ncn(C3CCNCC3)c2-c2ccnc(Oc3ccc(Oc4ccccc4)cc3)n2)cc1`, for which the inhibition in experiment [1] was 3.31%; in experiment [2] it was -0.13%; in experiment [3], 4.83%; in experiment [4], -0.48%; in experiment [5], 3.29%; in experiment [6], 2.97%. Besides, the inhibition is 1.85% in experiment [7], -3.32% in experiment [8], -3.59% in experiment [9] and 1.47% in [10].
Consider `COc1cc(Nc2ncc3c(C)nc(-c4cccc(C(F)(F)F)c4)n3n2)cc(OC)c1OC`, for which the inhibition in experiment [1] came out at 0.75%; in experiment [2], 7.22%; in experiment [3], 14%; in experiment [4] it was 2.19%; in experiment [5], 5.18%; in experiment [6] it was 6.14%. Besides, the inhibition in experiment [7] is 36.3%; in experiment [8] it was 3.11%; in experiment [9], -1.24%; in [10], 4.04%.
As for `NC(=O)Cc1ccccc1Oc1nccc(-c2c(-c3ccc(F)cc3)ncn2C2CCNCC2)n1`, the inhibition in [1] was 0.51%; in [2], 0.84%; in experiment [3], 2.97%; in experiment [4], 0.07%; in experiment [5], 0.23%; in experiment [6] it was -1.59%. The inhibition is 1.61% in experiment [7], -3.58% in [8], -2.45% in [9] and 0.04% in [10].
Consider `O=C(Nc1ccc(Oc2ccc3[nH]c(NC(=O)c4ccccc4)nc3c2)cc1)Nc1cc(C(F)(F)F)ccc1F`, for which the inhibition in experiment [1] is 0.83%; in [2], 9.57%; in [3] it was 7.53%; in experiment [4], 5.53%; in experiment [5], 39.3%; in experiment [6], 6.63%. In addition, the inhibition in experiment [7] was 53.4%; in [8] it was -0.18%; in experiment [9], -0.97%; in [10], 2.33%.
As for `CCS(=O)(=O)c1ccc(OC)c(Nc2ncc(-c3cccc(-c4ccccc4F)c3)o2)c1`, the inhibition is 16.3% in [1]; 11.9% in experiment [2]; 52.1% in experiment [3]; 24.9% in experiment [4]; 68.4% in experiment [5]; 6.25% in [6]. Further, the inhibition was 30% in experiment [7], 5.31% in experiment [8], 1.31% in experiment [9] and 3.28% in experiment [10].

For the origin of these results see ChEMBL document CHEMBL1961873, “Compounds: GSK PKIS; Assays: Nanosyn kinase panel” (2012).
